Consider 35 molecules from PubChem BioAssay (NCI).

Each structure is given as a SMILES string. This is part of a sample that, as a whole, favours compounds with a hit. Of some 83,000 tested, about 20% had one in any assay.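 Single-dose data. Exposure time 48 hours. Values below 10 considered active.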 The source made the active and inactive calls.

One assay concerns CCRF-CEM leukemia. Kind of assay: NCI-60 one-dose screen, 48 h (100 = growth as untreated, 0 = no growth, -100 = all killed). As to conditions: 10 µM unless noted.
Turning to `O=[N+]([O-])c1cc([N+](=O)[O-])c(Cl)c(Cl)c1Cl`, the growth was -22.3% (active). Same read-out and setting: for `C/C(=N/OC(=O)N(C)C)c1ccc(Cl)cc1Cl` the value was 94.1% (inactive); for `O=C(NCc1ccc([N+](=O)[O-])cc1)Nc1ccc(S(=O)(=O)F)cc1`, 81.4% (inactive).

On to `CC1(C)N=C(N)N=C(N)N1c1ccc(OCCCCOc2ccc(S(=O)(=O)F)cc2)c(Cl)c1`, for which the growth is 16% (inactive).

Regarding `CCCCOC(=O)c1ccccc1C(=O)O.CCCCOC(=O)c1ccccc1C(=O)O.[Cu+2]`, the growth was 108% (inactive). Regarding `O=[N+]([O-])c1ccc2cnn(CSP(=S)(c3ccccc3)c3ccccc3)c2c1`, the growth was 45.9% (inactive). The same measure, in the same setting: for `NC(=O)C(Cl)Cl` the value was -19.9% (active); for `CCN(CC)c1ccc(C=C2C(=O)NC(=S)NC2=O)cc1`, 38.9% (inactive); for `Clc1ccc(SSC(Cl)(Cl)Cl)cc1`, 109% (inactive). Turning to `[O]=[Sn]([CH]1CCCCC1)[CH]1CCCCC1`, the growth was -42.2% (active). Same read-out and setting: the value for `ClCCN(CCCl)c1nc(Cl)c(C2CC(c3ccccc3)=NN2c2ccccc2)s1` (stereo unspecified) was 88.9% (inactive). Same read-out and setting: the value for `CC(=O)C1CCC2C3CC=C4CC(OC(=O)Cc5ccc(N(CCCl)CCCl)cc5)CCC4(C)C3CCC12C` (stereo unspecified) was 64.5% (inactive); that for `Cc1ccccc1O` was 103% (inactive); that for `O=[N+]([O-])c1ccccc1N1CCNCC1` was 112% (inactive).

Another assay relates to MOLT-4 leukemia. The assay is described as above. As to conditions: 10 µM.
On to `CCCCn1cc(C(=O)/C(C#N)=C/c2cc3ccccc3nc2Cl)c2cc(OC)ccc21`, for which the growth is 67.8% (inactive). The same measure, in the same setting: for `CC(=O)C1C(=O)N(C)C(=O)N(C)C1=O` the value was 104% (inactive). On the same count and under the same terms, for `CC1(C)N=C(N)N=C(N)N1c1cccc(C(=O)Nc2cccc(S(=O)(=O)F)c2)c1` the value was 112% (inactive). The same measure, in the same setting: for `C[C@]12CC[C@@H]3C4=C(CC[C@H]3[C@@H]1CC[C@@H]2O)CC(=O)CC4` the value was 89% (inactive).

Turning to `Oc1ccccc1OB(Oc1ccccc1O)N(CCCl)CCCl`, the growth was 57.6% (inactive). Same read-out and setting: for `NC(Cc1ccc2c(c1)OCO2)c1ccc2c(c1)OCO2` (stereo unspecified) the value was 107% (inactive). As to `COc1ccc(-c2ccc(OC)c(OC)c2OC)cc1`, the growth is 22.7% (inactive).

As for `CC[C@@]1(C2O[C@@H](C3O[C@@](O)(CC)[C@H](C)C[C@@H]3C)C[C@@H]2C)CC[C@H]([C@]2(C)CCC3(C[C@H](O)[C@@H](C)[C@@H]([C@H](C)[C@@H](OC)[C@H](C)C(=O)O)O3)O2)O1` (stereo partly specified), the growth is 30.8% (inactive). The same measure, in the same setting: the value for `N#CC1c2ccccc2C=CN1C(=O)c1ccc(N(CCCl)CCCl)cc1` (stereo unspecified) was 72.2% (inactive); that for `CSc1ccccc1NP1(=O)OCC(C)([N+](=O)[O-])CO1` (stereo unspecified) was 94.4% (inactive); that for `Cc1ccc(N)cc1[As]=[As]c1cc(N)ccc1C` (stereo unspecified) was -29.9% (active). As for `C/C(=N/OC(=O)N(C)C)c1cc(Cl)ccc1Cl`, the growth is 89.7% (inactive). With `CCC(C)[C@H]1O[C@]2(C=C[C@@H]1C)C[C@@H]1C[C@@H](C/C=C(\C)[C@@H](OC3C[C@H](OC)C(O[C@H]4C[C@H](OC)[C@@H](O)[C@H](C)O4)[C@H](C)O3)[C@@H](C)/C=C/C=C3\CO[C@@H]4[C@H](O)C(C)=C[C@@H](C(=O)O1)[C@]34O)O2` (stereo partly specified), the growth is -26.6% (active). With `CC1(C)N=C(N)N=C(N)N1c1ccc(CCCCc2ccc(S(=O)(=O)F)cc2)cc1`, the growth is 25.3% (inactive). Regarding `Cc1ccc(C(=O)C2CN(C)CCC2(O)c2ccc(C)cc2)cc1` (stereo unspecified), the growth was 103% (inactive). Regarding `O=S(=O)(O)c1ccc(-c2ccc([As](=O)(O)O)cc2)cc1`, the growth was 101% (inactive). For the molecule `O=C1NC(=O)C(CN2C(=O)C3(c4ccccc42)[C@H](Cl)C(=O)N3c2ccccc2)C(=O)N1` (stereo partly specified), the growth was 62.5% (inactive). Same read-out and setting: for `O=[N+]([O-])c1cc([N+](=O)[O-])c(Cl)c(Cl)c1Cl` the value was 2.06% (active).

Turning to `C=CCC1(CC)C(=O)NC(=S)NC1=O`, the growth was 93.2% (inactive).

With `CCC[CH2][Sn]([CH2]CCC)([CH2]CCC)[O]C(=O)CC`, the growth was 7.41% (active). For `n1nc(-c2nonc2-c2nn[nH]n2)n[nH]1`, the growth was 110% (inactive). For the molecule `CC1(C)N=C(N)N=C(N)N1c1ccc(OCCCCOc2ccc(S(=O)(=O)F)cc2)c(Cl)c1`, the growth was 26.7% (inactive).

`CCCCOC(=O)c1ccccc1C(=O)O.CCCCOC(=O)c1ccccc1C(=O)O.[Cu+2]`: the growth is 96.8% (inactive).

For the molecule `O=[N+]([O-])c1ccc2cnn(CSP(=S)(c3ccccc3)c3ccccc3)c2c1`, the growth is 44% (inactive). Same read-out and setting: for `NC(=O)C(Cl)Cl` the value was 109% (inactive); for `CCN(CC)c1ccc(C=C2C(=O)NC(=S)NC2=O)cc1`, 81% (inactive); for `Clc1ccc(SSC(Cl)(Cl)Cl)cc1`, 99.7% (inactive). Take `[O]=[Sn]([CH]1CCCCC1)[CH]1CCCCC1`: the growth was 6.59% (active). Regarding `ClCCN(CCCl)c1nc(Cl)c(C2CC(c3ccccc3)=NN2c2ccccc2)s1` (stereo unspecified), the growth is 75.4% (inactive).

For `CC(=O)C1CCC2C3CC=C4CC(OC(=O)Cc5ccc(N(CCCl)CCCl)cc5)CCC4(C)C3CCC12C` (stereo unspecified), the growth is 73% (inactive). For the molecule `Cc1ccccc1O`, the growth was 107% (inactive). Same read-out and setting: the value for `CC(=O)Nc1ccc(C=C2C(=O)NC(=O)NC2=O)cc1` was 88% (inactive).
